Among the data in PubChem BioAssay AID1220 (Sanford-Burnham Center for Chemical Genomics, 2008) are inhibition values, retold here.

Several values for one entry are separate records, joined by “and”; a condition that tells them apart may be missing. Equal entries are not always repeated. Out of some 190,000 compounds screened, about 1,300 (0.68%) were called active. The list comes from a sample in which actives are over-represented; it also holds similar structures and randomly drawn compounds. Unmarked numbers belong to inactive results. No stated cut-off is given here; in the data, active means inhibition above about 50%; inactive means the rest.

Chain of Mannose-6-phosphate isomerase (Homo sapiens) (P34949 whole entry, looked up): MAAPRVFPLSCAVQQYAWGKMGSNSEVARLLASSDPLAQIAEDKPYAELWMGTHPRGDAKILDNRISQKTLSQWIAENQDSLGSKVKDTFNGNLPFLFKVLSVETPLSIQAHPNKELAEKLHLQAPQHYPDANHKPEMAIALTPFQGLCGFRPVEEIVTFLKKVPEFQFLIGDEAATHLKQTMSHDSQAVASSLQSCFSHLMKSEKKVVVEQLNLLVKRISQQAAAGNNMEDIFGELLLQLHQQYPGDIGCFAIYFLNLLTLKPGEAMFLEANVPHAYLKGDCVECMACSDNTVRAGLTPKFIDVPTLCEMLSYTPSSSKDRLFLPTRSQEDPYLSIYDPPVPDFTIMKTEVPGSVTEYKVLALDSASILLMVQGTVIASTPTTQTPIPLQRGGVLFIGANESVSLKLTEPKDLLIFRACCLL

This experiment addresses Mannose-6-phosphate isomerase (Homo sapiens) (UniProt P34949). In words: human PMI inhibitors, high substrate, primary screen, biochemical, fluorescence intensity, high mannose 6-phosphate (AID 1220). The conditions noted are these: recombinant PMI enzyme, coupled fluorescence intensity; at 20 µM; active compounds read high.
Usually inhibition stands for the drop in the measured response relative to a control, in per cent. As to `CCSC1=C(C#N)C(c2ccc3c(c2)OCO3)C2=C(CCCC2=O)N1` (stereo unspecified), the inhibition is 7.2%.
`CCOC(=O)C1=C(C)NC(C)=C(C(=O)OC)C1c1cccc([N+](=O)[O-])c1` (stereo unspecified): the inhibition was 9.7% and -2%.
As for `CCc1ccc(S(=O)(=O)/N=C2\C=CC(=O)c3ccccc32)cc1`, the figure is 50.7% (active); as for `Cc1nnc(NC(=O)C(C)Oc2ccc3c(C)cc(=O)oc3c2)s1` (stereo unspecified), -8.9%.
The result for `Cc1ccc(NCc2nnc(SCC(=O)NCc3ccco3)n2CC2CCCO2)c(C)c1` (stereo unspecified) reads 8%; that for `COc1ccc(NC(=S)Nc2ccc3snnc3c2)cc1`, 54.2% (active).
As for `COc1ccc(Br)cc1CN1CCN(C(=O)c2ccc(OC)c(OC)c2)CC1`, the figure is 2.3%.
With `O=C(Nc1ccc(S(=O)(=O)NCc2ccccc2)cc1)Nc1ccc2c(c1)OCO2`, the inhibition was 8.6%.
The result for `CCOc1cc(CNc2ccc(S(N)(=O)=O)cc2)cc(Cl)c1OC` reads 2.7%; that for `O=C(Oc1ccc(-c2cnc3ccccc3n2)cc1)c1ccco1`, 15.4%.
The result for `Cc1cccc(Nc2nc(-c3c(C)nc4ccccn34)cs2)c1` reads 47%; that for `CN(C)CCCNc1oc(-c2ccccc2)nc1C#N`, -7.3%.
For the compound `O=C(NCc1ccco1)/C(=C/C=C/c1ccccc1)NC(=O)c1ccco1`, the inhibition is 6%.
As for `O=C(Nc1ccccc1)C1=C[C@H](c2ccc3c(c2)OCO3)C[C@H](OCCCCO)O1`, the figure is 12.1%; as for `O=c1[nH]ncc(N2CCCCC2)c1Cl`, 12.3%.
The result for `Cc1ccccc1NC(=S)NC12CN3CN(CN(C3)C1)C2` reads 1.3%.
With `COc1ccc(NS(=O)(=O)c2cccc(NC(=O)CCS(=O)(=O)c3ccccc3)c2)cc1`, the inhibition was 8.9%.
The result for `Cc1nc(-c2ccc(C(=O)Nc3ccccc3F)cc2)cs1` reads -3.7%; that for `COc1cc([N+](=O)[O-])cc2cc(C(=O)NC(C)(C)C)c(=O)oc12`, 15.7%.
As for `COc1ccc(N)cc1-n1cnnn1`, the figure is -5.6%; as for `CCOc1cc(NC(=S)NCC2CCCO2)c(OCC)cc1NC(=O)c1ccc(C)cc1` (stereo unspecified), 58.2% (active); as for `NC(=S)Nc1cccc2cc3ccccc3cc12`, -9%.
As for `CCOc1cc(NC(=S)NCCCN2CCOCC2)c(OCC)cc1NC(=O)c1ccccc1C`, the figure is 47.3%.
As for `Cc1cc(O)c(C=Nc2ccc(Cl)cn2)c(=O)o1`, the inhibition was -60.9%.
The result for `Cc1ccc(/C=C/C(=O)N2CC(=O)Nc3ccccc32)o1` reads 1.3%; that for `COc1cc(/C=C2/C(C)=C(C#N)c3nc(N)c(C#N)c(C)c32)ccc1OCC(=O)O`, 50.9% (active).
